Reference: PubChem BioAssay (Tox21)
Records with an inconclusive call do not appear. Entries that show only a call come without a potency. The source made the active and inactive calls. Calls follow the shape of the dose curve; as a rule, active = well fitted cell-killing curve with a large enough effect in the repeat runs; inconclusive = weak or mixed curves; inactive = no such curve, though single readings can be large or run the other way.

Test: qHTS assay to identify small molecule antagonists of the androgen receptor (AR) signaling pathway - cell viability counter screen (AID 743033; also: nearly all actives have a fitted effect of over 45% in size)
Details: AR-bla HEK293 viability, CellTiter-Glo luminescence, 16 h; series mostly up to 58.5 µM
Description: National Center for Advancing Translational Sciences [NCATS]
NIH Chemical Genomics Center [NCGC]
U.S. Environmental Protection Agency [EPA]
National Institutes of Environmental Health Sciences [NIEHS]
National Toxicology Program [NTP]
U.S. Food and Drug Administration [FDA]
Androgen receptor (AR), a nuclear hormone receptor, plays a critical role in AR-dependent prostate cancer and other androgen related diseases. Endocrine disrupting chemicals (EDCs) and their interactions with steroid hormone receptors like AR may cause disruption of normal endocrine function as well as interfere with metabolic homeostasis, reproduction, developmental and behavioral functions. To identify the compounds that inhibit AR signaling, GeneBLAzer AR-UAS-bla-GripTite cell line (Invitrogen, Carlsbad, CA, USA) containing a beta-lactamase reporter gene under control of an Upstream Activator Sequence (UAS) stably integrated into HEK293 cells was used to screen the Tox21 10K compound library. The cytotoxicity of the Tox21 compound library against the AR-bla cell line was tested in parallel by measuring the cell viability using CellTiter-Glo assay in the same wells.
Tox21 Assay Protocol Summary:
AR-bla cells were dispensed at 2,000 cells/5 uL of assay medium per well into black wall/clear-bottom 1536-well plates using a Multidrop Combi (ThermoFisher Scientific, Waltham, MA) dispenser. After the assay plates were incubated at a 37C and 5% CO2 for 4 hr, 23 nL of compounds dissolved in DMSO, positive controls or DMSO only was transferred to the assay plate by a Pintool station (Kalypsys, San Diego, CA), followed by addition of 1 uL of agonist (R1881) in culture medium using a Bioraptr Flying Reagent Dispenser (FRD) workstation (Beckman Coulter, Indianapolis, IN, USA). The plates were incubated at a 37C and 5% CO2 for 16 h. After 1 uL of LiveBLAzerTM B/G FRET substrate was added using a Bioraptr FRD, the plates were incubated at room temperature for 2 h and fluorescence intensity was measured by an Envision plate reader (PerkinElmer, Shelton, CT). For cell viability readout that measures cytotoxicity, 4 ul/well of CellTiter-Glo reagent was added into the assay plates using a Bioraptr FRD. After 30 min incubation at room temperature, the luminescence intensity in the plates was measured using a ViewLux (PerkinElmer) plate reader.
In the case of `CCC(CO)(CO)CO`, the Potency is reported as “inactive”. For `COC(=O)C1=C(C)NC(C)=C(C(=O)OC(C)(C)CN(C)CCC(c2ccccc2)c2ccccc2)C1c1cccc([N+](=O)[O-])c1` (stereo not given), the Potency was “inactive”. For `CCOC(=O)c1c(N)sc2c1CCN(Cc1ccccc1)C2`, the Potency was “inactive”. In the case of `C1=CCC2CC=CC2C1` (stereo not given), the Potency is reported as “inactive”. With `CCN(CC)c1cccc(O)c1` the Potency was “inactive”. In the case of `CSSc1ccoc1C`, the Potency is reported as “inactive”. For `O=C(O)CO`, the Potency was “inactive”. With `CC(C)C(O)C(C)(C)CO` (stereo not given) the Potency was “inactive”. In the case of `O=C(O)/C=C/c1ccc(O)c(O)c1`, the Potency is reported as “inactive”. With `O=C(NC(Cc1cc(=O)[nH]c2ccccc12)C(=O)O)c1ccc(Cl)cc1` (stereo not given) the Potency was “inactive”. In the case of `OCC(CO)n1cnc(-c2ccc(F)cc2)c1-c1ccnc(Oc2ccccc2)n1`, the Potency is reported as “inactive”. For `O=C(CCS)OCC(COC(=O)CCS)(COC(=O)CCS)COC(=O)CCS`, the Potency was “inactive”. For `O=C1OC[C@H](Cc2cccc(O)c2)[C@H]1Cc1cccc(O)c1`, the Potency was “inactive”. With `COc1ccc(-n2nc(C(F)F)cc2-c2ccc(S(C)=O)cc2)cc1` (stereo not given) the Potency was “inactive”. In the case of `CNC1CCCN(c2c(F)cc3c(=O)c(C(=O)O)cn(C4CC4)c3c2OC)C1` (stereo not given), the Potency is reported as “inactive”. With `CC1CCC(C(C)CS)CC1S` (stereo not given) the Potency was “inactive”. For `C=C(C)C(=O)OCCC(F)(F)C(F)(F)C(F)(F)C(F)(F)C(F)(F)C(F)(F)F`, the Potency was “inactive”. For `CCc1ccc(C)cc1`, the Potency was “inactive”. With `Nc1ccc(N=Nc2ccc(N)cc2)cc1` the Potency was “inactive”. With `CC(=O)C(=O)CC(C)C` the Potency was “inactive”. With `Cc1ccc(S(=O)(=O)NC(=O)NC2CCCCC2)cc1` the Potency was “inactive”. For `CC(=O)OC(C)C[N+](C)(C)C` (stereo not given), the Potency was “inactive”. For `O=NN(CCCl)C(=O)NCCCl`, the Potency was “inactive”. In the case of `CC1=C2[C@@H]([C@H](C)CC[C@H]2/C=C(\C)C(=O)O)[C@H](O)C1`, the Potency is reported as “inactive”. For `O=C1c2ccccc2C(=O)c2c(O)ccc(O)c21`, the Potency was “inactive”. With `O=C(O)CN1C(=O)c2cccc3cccc(c23)C1=O` the Potency was “inactive”. For `CC(=O)OCC(C)C`, the Potency was “inactive”. With `CC(C)COC(=O)COc1cc(Cl)c(Cl)cc1Cl` the Potency was “inactive”. In the case of `CC(=O)C(C)=O`, the Potency is reported as “inactive”. For `CCCCCc1ccco1`, the Potency was “inactive”. With `CC[C@H]1OC(=O)[C@H](C)[C@@H](O[C@H]2C[C@@](C)(OC)[C@@H](O)[C@H](C)O2)[C@H](C)[C@@H](O[C@@H]2O[C@H](C)C[C@H](N(C)C)[C@H]2O)[C@](C)(O)C[C@@H](C)/C(=N\OCOCCOC)[C@H](C)[C@@H](O)[C@]1(C)O` the Potency was “inactive”. For `CCCCCCCCCCCCCCN(C)C`, the Potency was “inactive”. For `CCCCCCC(O)CCCCCCCCCCC(=O)OC` (stereo not given), the Potency was “inactive”. With `O=C(O)CCCc1c[nH]c2ccccc12` the Potency was “inactive”. With `FC(F)(F)C(F)(F)C(F)(F)C(F)(F)CCI` the Potency was “inactive”. For `COc1ccc(N)c([N+](=O)[O-])c1`, the Potency was “inactive”. With `CC(C(=O)O)c1ccc(C(=O)c2cccs2)cc1` (stereo not given) the Potency was “inactive”. With `CCCCCCCC(=O)OCCCCCC` the Potency was “inactive”. With `O=CNNC=O` the Potency was “inactive”. For `C=C(C)c1ccccc1`, the Potency was “inactive”.
